# In PubChem BioAssay AID2240 (Broad Institute, 2010):
# Hit rate of the full screen: of about 37,000 compounds, about 100 (0.27%) were called active. The list comes from a sample in which actives are over-represented; it also holds similar structures and randomly drawn compounds. Values without a mark were called inactive. No stated cut-off is given here; in the data, active means inhibition above about 85%; inconclusive means no clear call, values can overlap the other calls; inactive means below about 68%.
# Assay: blocks MITF activity, primary screen, MITF inhibitor project, cell-based, luminescence (AID 2240);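 further: human melanocyte line stably carrying TRPM1 promoter luciferase reporter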
# Settings: TRPM1 promoter luciferase, 24 h, hits give high values, concentration not given here
row,Structure (SMILES),inhibition
1,Cc1ccc(-n2c(SCC(=O)Nc3cccc(C)c3C)nc3ccccc3c2=O)cc1,14.3%
2,Cc1noc(C)c1S(=O)(=O)Nc1ccc2c(c1)CC(=O)N([C@H](C)CO)C[C@@H](C)[C@@H](CN(C)C)O2,-9.62%
3,C[C@@H]1CN([C@H](C)CO)C(=O)c2cccc(NS(=O)(=O)c3ccc(Cl)cc3)c2O[C@@H]1CN(C)C(=O)Nc1cccc2ccccc12,38.8%
4,COC(=O)c1c(C)c(=O)[nH]c2ccccc12,11.2%
5,Cc1nn(-c2ccccc2)c(CC(C)(C)C(=O)O)c1C(=O)O,-5.62%
6,COc1ccc(CCNc2nc(-c3cccc(NC(C)=O)c3)cs2)cc1OC,15.8%
7,Cc1ccc(NC(=O)c2cccc(N(C)C)c2)cc1NC(=O)c1ccc(O)cc1,-40.4%
8,C[C@H](CO)N1C[C@H](C)[C@H](CN(C)CC2CC2)Oc2ccc(NC(=O)c3ccncc3)cc2C1=O,-11.7%
9,C=C1C[C@@]23CC[C@@H]4[C@](C)(CO)CCC[C@@]4(C)[C@@H]2CC[C@@H]1C3,-32.7%
10,O=C(c1ccc(NCc2cccnc2)c([N+](=O)[O-])c1)N1CCCCC1,6.72%
11,CNC[C@@H]1Oc2c(NC(=O)Nc3ccc(OC)cc3)cccc2C(=O)N([C@@H](C)CO)C[C@@H]1C,-2.63%
12,COc1ccc(NC(=O)CN(C)S(=O)(=O)c2ccccc2)cc1OC,-9.83%
13,C[C@@H]1CN([C@@H](C)CO)C(=O)c2cc(NC(=O)Nc3cccc4ccccc34)ccc2O[C@H]1CN(C)Cc1ccc(Cl)c(Cl)c1,18.2%
14,C[C@@H]1CN([C@H](C)CO)C(=O)c2cc(N(C)C)ccc2O[C@@H]1CN(C)S(=O)(=O)c1cn(C)cn1,0.48%
15,COc1ccc(NC(=O)Nc2ccc3c(c2)CC(=O)N([C@@H](C)CO)C[C@H](C)[C@@H](CN(C)CC2CCCCC2)O3)cc1,-0.386%
16,C[C@H](CO)N1C[C@H](C)[C@@H](CN(C)Cc2ccc(C(F)(F)F)cc2)Oc2c(NC(=O)NC3CCCCC3)cccc2C1=O,15.8%
17,O=C(c1nc2ncccn2n1)N(Cc1ccccc1)Cc1ccccc1,3.11%
18,CC1(C)Cc2c(sc3ncn4nc(COc5ccc(Cl)cc5)nc4c23)C(C)(C)N1,6.06%
19,Oc1ccc(CN2CCCC2)c2cccnc12,40.6%
20,C[C@@H]1CN([C@@H](C)CO)C(=O)Cc2cc(NC(=O)Cc3ccccc3)ccc2O[C@@H]1CN(C)Cc1ccc2c(c1)OCO2,4.15%
21,Cc1ccc(N(CC(=O)Nc2ccccc2Sc2ccccc2)S(C)(=O)=O)c(C)c1,-5.49%
22,Cc1ccc(NC(=O)C(C)N(c2ccc(Cl)cc2)S(C)(=O)=O)c(C)c1 (configuration not stated),-5.76%
23,COc1ccc(S(=O)(=O)N(C)C[C@H]2Oc3ccc(NC(=O)C4CC4)cc3CC(=O)N([C@@H](C)CO)C[C@@H]2C)cc1,-12.4%
24,O=S(=O)(c1ccccc1)c1nc(-c2ccccc2F)oc1NCc1cccnc1,-15.8%
25,Cc1cc(C)c(NC(=O)CSc2nnc(-c3ccccc3)n2-c2ccc(F)cc2)c(C)c1,15.6%
26,COc1ccc(NC(=O)Nc2cccc3c2O[C@@H](CN(C)S(=O)(=O)c2cn(C)cn2)[C@H](C)CN([C@@H](C)CO)C3=O)cc1,-11.4%

row,Structure (SMILES),inhibition
1,COc1ccc(NC(=O)N(C)C[C@H]2Oc3c(NC(=O)C4CC4)cccc3C(=O)N([C@@H](C)CO)C[C@@H]2C)cc1,0.647%
2,Cc1cccc(C)c1NC(=O)C(C)N(c1ccc(Cl)cc1)S(C)(=O)=O (configuration not stated),-20.7%
3,CCCCn1c(O)c(C#N)c(C)cc1=O,-16.6%
4,C[C@H](CO)N1C[C@H](C)[C@H](CN(C)C(=O)Nc2ccccc2)Oc2ccc(NC(=O)C3CC3)cc2CC1=O,-0.845%
5,CN(c1ccc(C(=O)NCc2ccccn2)cc1)S(C)(=O)=O,-16%
6,C[C@H]1CN([C@@H](C)CO)C(=O)c2cc(NC(=O)Cn3cnnn3)ccc2O[C@@H]1CN(C)C(=O)Nc1ccccc1,5.69%
7,C[C@H]1CN([C@@H](C)CO)C(=O)c2cccc(NC(=O)Nc3cccc4ccccc34)c2O[C@@H]1CN(C)C(=O)NC1CCCCC1,0.565%
8,C[C@@H]1CN([C@H](C)CO)C(=O)Cc2cc(NC(=O)CCCN(C)C)ccc2O[C@H]1CN(C)S(=O)(=O)c1cccs1,-32%
9,C=C1C(=O)O[C@H]2C3=C(C)C[C@H](OC(C)=O)C[C@]3(C)CC[C@@H]12,8.27%
10,O=C(CCn1nc(-c2ccc(Cl)cc2)c2ccccc2c1=O)Nc1cccc(C(F)(F)F)c1,4.42%
11,Cc1ccc(-n2c(SCC(=O)Nc3ccc(F)c(F)c3)nnc2-c2cnccn2)cc1,-1.94%
12,NC(=S)c1cnn2c(C(F)(F)F)cc(C(F)(F)F)nc12,6.61%
13,O=C(CCn1nc(-c2ccccc2)c2ccccc2c1=O)Nc1cccc(Br)c1,6.27%
14,C[C@H]1CN([C@@H](C)CO)C(=O)c2cc(N(C)C)ccc2O[C@@H]1CN(C)Cc1ccccc1,-14.1%
15,C[C@H]1CN([C@@H](C)CO)C(=O)Cc2cc(NS(=O)(=O)c3ccc(Cl)cc3)ccc2O[C@H]1CN(C)S(C)(=O)=O,0.52%
16,C[C@H](CO)N1C[C@H](C)[C@H](CN(C)Cc2ccncc2)Oc2ccc(NS(=O)(=O)c3ccc(F)cc3)cc2CC1=O,-14.1%
17,COc1ccc(S(=O)(=O)N(C)C[C@@H]2Oc3ccc(NS(=O)(=O)c4cn(C)cn4)cc3C(=O)N([C@@H](C)CO)C[C@@H]2C)cc1,-3.33%
18,CCN(c1ccccc1)S(=O)(=O)c1ccc(C)cc1,12.9%
19,COc1ccc(C)cc1NC(=O)CSc1nc(SC)ns1,32.4%
20,COc1ccc(NC(=O)Nc2ccc3c(c2)CC(=O)N([C@@H](C)CO)C[C@@H](C)[C@@H](CN(C)Cc2ccc(C(F)(F)F)cc2)O3)cc1,40.7%
21,C[C@H]1CN([C@@H](C)CO)C(=O)c2cc(NC(=O)c3ccncc3)ccc2O[C@H]1CN(C)Cc1ccc(C(=O)Nc2ccccc2N)cc1,20.5%
22,Oc1c(Cl)cc(Cl)c(Cl)c1Cc1c(O)c(Cl)cc(Cl)c1Cl,93.7% (active)
23,Cc1ccc(-c2nnc(SCC(=O)Nc3ccccc3OC(F)F)o2)cc1,-24.6%
24,Cc1ccc(C)c(NC(=O)CCC(=O)O)c1,-5.62%
25,CNC[C@H]1Oc2ccc(NC(=O)CCC(F)(F)F)cc2C(=O)N([C@@H](C)CO)C[C@H]1C,-6.95%
26,CN(CC(=O)Nc1ccc(F)cc1)S(=O)(=O)c1ccccc1,-37.2%
